Holding throughout (test): NCI-60 one-dose screen, 48 h (100 = growth as untreated, 0 = no growth, -100 = all killed)
One assay relates to DU-145 prostate. The conditions noted are these: 10 µM unless noted.
The next assay concerns K-562 leukemia. The conditions noted are these: 10 µM unless noted.
In another assay the test system is MALME-3M melanoma. The conditions noted are these: 10 µM unless noted.
The subject of another assay is MDA-MB-231 breast. The conditions noted are these: 10 µM unless noted.
The subject of a further assay is RXF 393 renal. The note with it: 10 µM unless noted.
For another assay, the system named is SF-268 CNS. The note with it: 10 µM unless noted.
The next assay deals with SF-295 CNS. The conditions noted are these: 10 µM unless noted.
A further assay relates to SF-539 CNS. The note with it: 10 µM unless noted.
The subject of another assay is UACC-257 melanoma. The note with it: 10 µM unless noted.
A further assay concerns M14 melanoma. The conditions noted are these: 10 µM unless noted.
In a further assay the test system is HCT-15 colon. The conditions noted are these: 10 µM unless noted.
A further assay relates to HT29 colon. The note with it: 10 µM unless noted.
A further assay relates to SNB-75 CNS. The note with it: 10 µM unless noted.
The subject of the next assay is SNB-19 CNS. The note with it: 10 µM unless noted.
In a further assay the test system is U251 CNS. The conditions noted are these: 10 µM unless noted.
A further assay deals with PC-3 prostate. The note with it: 10 µM unless noted.
In the next assay the test system is SK-MEL-5 melanoma. The note with it: 10 µM unless noted.
In a further assay the test system is UACC-62 melanoma. The note with it: 10 µM unless noted.
The next assay relates to SK-MEL-28 melanoma. The conditions noted are these: 10 µM unless noted.
In another assay the test system is LOX IMVI melanoma. The conditions noted are these: 10 µM.

The panel holds about 83,000 compounds, 20% with a hit somewhere; the sample as a whole holds those more often.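 Compound tested at a single concentration for 48 hours in 96-well plates; a percent growth value below 10 was scored as active.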 Values without a mark were called inactive. Activity calls are given as the source filed them.

Turning to `COc1ccc(C(=O)/C=C/c2ccc(Oc3nc(Nc4ccc(F)cc4)nc(N(C)C)n3)c(OC)c2)cc1`, the growth in the assay with DU-145 prostate is 51.7%; in the assay on K-562 leukemia it was 26.4%; in the assay with MALME-3M melanoma it was 79%; with MDA-MB-231 breast it was 53.9%; in the assay with RXF 393 renal, 50.6%; with SF-268 CNS, 51.8%. Moreover, the growth is 51.5% in the assay on SF-295 CNS; 26.8% in the assay with SF-539 CNS; 42.5% with UACC-257 melanoma; 65.1% with M14 melanoma; 33.8% in the assay with HCT-15 colon; 59% in the assay on HT29 colon. For the same compound, the growth in the assay with SNB-75 CNS is 66.4%; with SNB-19 CNS it was 63.4%; in the assay on U251 CNS it was 11.4%; with PC-3 prostate, 50.5%; in the assay with SK-MEL-5 melanoma it was 32.9%; with UACC-62 melanoma, 41%. Moreover, in the assay with SK-MEL-28 melanoma, the growth was 76.7%.

For the compound `COc1cc(C2CC(c3cc(OC)c(OC)c(OC)c3)=NN2c2ccccc2)ccc1OCc1ccc(C)cc1` (configuration not stated), the growth in the assay on DU-145 prostate was 100%; in the assay on K-562 leukemia it was 92.8%; in the assay on MALME-3M melanoma, 95.3%; in the assay on MDA-MB-231 breast, 102%; with RXF 393 renal, 101%; in the assay with SF-268 CNS it was 87.6%. Besides, the growth with SF-295 CNS was 108%; in the assay on SF-539 CNS it was 95.7%; in the assay with UACC-257 melanoma it was 101%; in the assay on M14 melanoma, 97.8%; with HCT-15 colon, 86.2%; in the assay with HT29 colon, 85.7%. For the same compound, the growth in the assay with SNB-75 CNS is 84.1%; in the assay with SNB-19 CNS it was 91.7%; in the assay with U251 CNS, 96.7%; in the assay on PC-3 prostate, 92.9%; in the assay on SK-MEL-5 melanoma, 92.3%; with UACC-62 melanoma, 78.8%. For the same compound, in the assay with SK-MEL-28 melanoma, the growth was 103%.

Consider `C/C(=N\N=C\c1cc([N+](=O)[O-])ccc1Cl)c1ccc2c(c1)Nc1ccccc1S2`, for which the growth was 84.2% in the assay on DU-145 prostate; 57.1% in the assay with K-562 leukemia; 74.2% with MALME-3M melanoma; 49.9% with MDA-MB-231 breast; 62.8% with RXF 393 renal; 80.4% in the assay on SF-268 CNS. For the same compound, the growth in the assay on SF-295 CNS is -28% (active); with SF-539 CNS, 58.1%; in the assay with UACC-257 melanoma, 81.5%; in the assay with M14 melanoma, 88.2%; with HCT-15 colon it was 72.4%; in the assay with HT29 colon, 72.2%. For the same compound, the growth was 5.46% (active) in the assay on SNB-75 CNS; 51.6% in the assay with SNB-19 CNS; 7.09% (active) in the assay with U251 CNS; 82.4% in the assay with PC-3 prostate; 78.6% in the assay with SK-MEL-5 melanoma; 69.6% in the assay on UACC-62 melanoma. Further, in the assay with SK-MEL-28 melanoma, the growth is 90.7%.

With `COc1ccc(C2=NN(C(C)=O)C(c3ccc(OCc4ccc(Cl)cc4)c(OC)c3)C2)cc1OC` (configuration not stated), the growth in the assay with DU-145 prostate is 51.3%; with K-562 leukemia, 31%; in the assay with MALME-3M melanoma, 48.1%; with MDA-MB-231 breast, 69.6%; in the assay on RXF 393 renal it was 52.9%; in the assay on SF-268 CNS, 47.1%. In addition, the growth in the assay on SF-295 CNS was 37.8%; in the assay with SF-539 CNS, 63.8%; with UACC-257 melanoma, 40.2%; in the assay on M14 melanoma it was 54.2%; in the assay with HCT-15 colon it was 27.9%; in the assay on HT29 colon, 40.1%. In addition, the growth is 61.3% in the assay with SNB-75 CNS; 51.4% in the assay on SNB-19 CNS; 46.8% with U251 CNS; 23.6% in the assay with PC-3 prostate; -9.52% (active) in the assay on SK-MEL-5 melanoma; 34% in the assay with UACC-62 melanoma. In the assay on SK-MEL-28 melanoma, the growth is 56.8%.

For the compound `C/C(=N\N=C1/C(=O)Nc2ccc(Cl)cc21)c1ccc2c(c1)Nc1ccccc1S2`, the growth in the assay with DU-145 prostate was -56.3% (active); in the assay on K-562 leukemia it was 10%; in the assay with MALME-3M melanoma, -19.6% (active); in the assay on MDA-MB-231 breast, -2.47% (active); in the assay with RXF 393 renal it was -11.5% (active); in the assay with SF-268 CNS it was 35.7%. The growth with SF-295 CNS is -27.4% (active); with SF-539 CNS, 3.26% (active); with UACC-257 melanoma, 10.1%; in the assay on M14 melanoma, -20.8% (active); in the assay on HCT-15 colon it was 0.895% (active); with HT29 colon, -31.1% (active). The growth in the assay with SNB-75 CNS is 8.6% (active); in the assay on SNB-19 CNS it was 18.7%; with U251 CNS, -32.1% (active); in the assay on PC-3 prostate it was -5.59% (active); in the assay with SK-MEL-5 melanoma, -15.6% (active); with UACC-62 melanoma, 13.5%. The growth in the assay with SK-MEL-28 melanoma is -48.9% (active).

For the compound `COc1cc(C2CC(c3cc(OC)c(OC)c(OC)c3)=Nc3c(N)nc(N)nc3N2)ccc1Oc1nc(NCCO)nc(N2CCOCC2)n1` (configuration not stated), the growth in the assay with DU-145 prostate is 114%; in the assay on K-562 leukemia it was 91.1%; in the assay on MALME-3M melanoma, 98.5%; with MDA-MB-231 breast it was 102%; in the assay on RXF 393 renal, 105%; in the assay with SF-268 CNS, 93.8%. In addition, the growth was 101% in the assay on SF-295 CNS; 97.5% with SF-539 CNS; 105% in the assay with UACC-257 melanoma; 102% in the assay on M14 melanoma; 102% with HCT-15 colon; 107% in the assay on HT29 colon. Moreover, the growth was 88.7% in the assay with SNB-75 CNS; 94.9% in the assay with SNB-19 CNS; 101% with U251 CNS; 100% with PC-3 prostate; 99% with SK-MEL-5 melanoma; 102% in the assay with UACC-62 melanoma. The growth with SK-MEL-28 melanoma is 108%.

Consider `CC(=O)OC[C@@]1(C)C2CC[C@]3(C)C(CC=C4C5CC(C)(C)CC[C@]5(C(=O)Nc5ccc(Br)cc5)CC[C@]43C)[C@@]2(C)C[C@@H](OC(C)=O)[C@@H]1OC(C)=O` (some centres not stated), for which the growth is 49% in the assay on DU-145 prostate; 19.2% with K-562 leukemia; 55.9% in the assay with MALME-3M melanoma; 62.3% in the assay on MDA-MB-231 breast; 72.8% with RXF 393 renal; 66.1% in the assay with SF-268 CNS. The growth in the assay with SF-295 CNS was 26.8%; in the assay on SF-539 CNS, 38.7%; in the assay on UACC-257 melanoma it was 20%; in the assay with M14 melanoma, 52.6%; in the assay with HCT-15 colon it was 30.6%; with HT29 colon, 27%. Further, the growth is 56.1% in the assay on SNB-75 CNS; 38.5% with U251 CNS; 35.5% in the assay on PC-3 prostate; 8.44% (active) in the assay with SK-MEL-5 melanoma; 44.1% in the assay with UACC-62 melanoma; 12.2% in the assay with LOX IMVI melanoma. For the same compound, in the assay on SK-MEL-28 melanoma, the growth is 72.3%.

Regarding `CCCSc1nc(NCCc2c[nH]c3ccccc23)c(C#N)c(-c2ccccc2)n1`, the growth is 75.3% in the assay on DU-145 prostate; 25.2% with K-562 leukemia; 100% with MALME-3M melanoma; 40.6% in the assay with MDA-MB-231 breast; 55.2% with RXF 393 renal; 70.5% with SF-268 CNS. The growth is 72.6% with SF-295 CNS; 66.2% in the assay with SF-539 CNS; 100% in the assay on UACC-257 melanoma; 83.5% with M14 melanoma; 27.3% with HCT-15 colon; 30.3% in the assay on HT29 colon. The growth is 87.7% with SNB-75 CNS; 44.6% with U251 CNS; 35% in the assay with PC-3 prostate; 41.6% in the assay on SK-MEL-5 melanoma; 76.3% in the assay on UACC-62 melanoma; 53.3% with LOX IMVI melanoma. For the same compound, the growth in the assay on SK-MEL-28 melanoma was 97.4%.

For the origin of these results see PubChem BioAssay (NCI).
